In paper PMC7862700, “An all-to-all approach to the identification of sequence-specific readers for epigenetic DNA modifications on cytosine” one finds binding signal data, which are given here for one sequence.

Common to all, as to assay: DAPPL (digital affinity profiling via proximity ligation, sequencing); 10 mM Tris-HCl pH 7.5, 50 mM NaCl, 1 mM DTT, 4% glycerol, room temperature, 30 min; GST-TFs on glutathione beads, 16-mer random dsDNA library, 0.1% formaldehyde crosslink after washing; high values mean tight binding
One assay concerns the target T1, FEV (Homo sapiens, UniProt Q99581 1-238).
T1 sequence: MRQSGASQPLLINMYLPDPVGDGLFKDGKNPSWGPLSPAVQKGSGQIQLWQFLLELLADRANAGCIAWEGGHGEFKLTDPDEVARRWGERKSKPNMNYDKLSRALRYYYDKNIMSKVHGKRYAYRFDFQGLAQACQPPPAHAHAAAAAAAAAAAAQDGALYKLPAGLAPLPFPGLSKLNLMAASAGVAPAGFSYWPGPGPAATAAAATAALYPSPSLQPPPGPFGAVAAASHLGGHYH
The conditions noted are these: protein: recombinant; tags: N-terminal GST; dsDNA, one strand shown. Summed up:
(§1)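 Human transcription factors carrying a GST fusion were produced in yeast, bound to glutathione beads, tagged with DNA barcodes and pooled together with a tag-only sample. Each pool was held with 200 nmole of a random double-stranded 16-mer DNA library in Tris/NaCl/DTT/glycerol buffer for 30 min at room temperature, then washed, crosslinked in 0.1% formaldehyde, proximity-ligated with BsaI/T4 ligase (1 h, 37 °C), PCR-amplified and sequenced on an Illumina NextSeq500. Binding signal is the read frequency of each hexamer for a given factor divided by its frequency in the tag-only sample.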

Another assay addresses ETV5 (Homo sapiens, UniProt P41161 1-510). The note with it: protein: recombinant; tags: N-terminal GST; dsDNA, one strand shown. Summed up:
as §1

The next assay has as its target HSF1 (Homo sapiens, UniProt Q00613 1-529). The note with it: protein: recombinant; tags: N-terminal GST; chain copies: 3; dsDNA, one strand shown. Summed up: as §1
For a further assay, the target named is T2, SPIC (Homo sapiens, UniProt Q8N5J4 1-248).
T2 sequence: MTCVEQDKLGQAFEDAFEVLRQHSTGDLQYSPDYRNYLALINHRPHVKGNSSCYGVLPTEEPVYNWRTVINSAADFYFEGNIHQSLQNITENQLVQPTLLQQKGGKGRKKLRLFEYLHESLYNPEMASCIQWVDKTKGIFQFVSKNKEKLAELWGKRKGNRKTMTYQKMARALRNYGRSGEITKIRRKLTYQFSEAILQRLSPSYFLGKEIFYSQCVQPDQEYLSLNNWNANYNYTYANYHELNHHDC
The conditions noted are these: protein: recombinant; tags: N-terminal GST; dsDNA, one strand shown. Summed up:
as §1

For a further assay, the target named is ELF4 (Homo sapiens, UniProt Q99607 1-663). The note with it: protein: recombinant; tags: N-terminal GST; dsDNA, one strand shown. Summed up:
as §1

A further assay addresses T3, ELK4 (Homo sapiens, UniProt P28324-2 1-405).
T3 sequence: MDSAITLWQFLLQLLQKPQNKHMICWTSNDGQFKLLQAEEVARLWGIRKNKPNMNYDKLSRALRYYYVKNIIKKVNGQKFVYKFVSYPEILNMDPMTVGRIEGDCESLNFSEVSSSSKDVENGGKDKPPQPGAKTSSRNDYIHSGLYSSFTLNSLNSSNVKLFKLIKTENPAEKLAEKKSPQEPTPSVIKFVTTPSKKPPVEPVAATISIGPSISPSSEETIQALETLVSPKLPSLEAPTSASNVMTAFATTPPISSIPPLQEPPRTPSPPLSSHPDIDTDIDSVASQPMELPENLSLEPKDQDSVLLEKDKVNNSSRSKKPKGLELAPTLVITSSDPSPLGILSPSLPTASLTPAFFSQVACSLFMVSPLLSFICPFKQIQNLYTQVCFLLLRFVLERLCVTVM
The note with it: protein: recombinant; tags: N-terminal GST; dsDNA, one strand shown. Summed up: as §1

The next assay concerns the target T4, ETV2 (Homo sapiens, UniProt O00321 1-342).
T4 sequence: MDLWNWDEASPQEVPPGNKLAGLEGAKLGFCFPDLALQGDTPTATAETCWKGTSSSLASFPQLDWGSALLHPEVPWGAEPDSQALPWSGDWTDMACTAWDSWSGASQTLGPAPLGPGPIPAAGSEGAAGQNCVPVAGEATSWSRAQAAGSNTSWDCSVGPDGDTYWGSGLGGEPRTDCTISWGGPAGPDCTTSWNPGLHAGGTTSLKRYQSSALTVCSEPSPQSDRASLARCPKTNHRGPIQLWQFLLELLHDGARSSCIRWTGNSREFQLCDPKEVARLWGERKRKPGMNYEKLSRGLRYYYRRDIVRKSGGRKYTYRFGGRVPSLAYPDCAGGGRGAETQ
The note with it: protein: recombinant; tags: N-terminal GST; dsDNA, one strand shown. An outline of the steps: as §1

The next assay deals with T5, ELF3 (Homo sapiens, UniProt P78545 1-371).
T5 sequence: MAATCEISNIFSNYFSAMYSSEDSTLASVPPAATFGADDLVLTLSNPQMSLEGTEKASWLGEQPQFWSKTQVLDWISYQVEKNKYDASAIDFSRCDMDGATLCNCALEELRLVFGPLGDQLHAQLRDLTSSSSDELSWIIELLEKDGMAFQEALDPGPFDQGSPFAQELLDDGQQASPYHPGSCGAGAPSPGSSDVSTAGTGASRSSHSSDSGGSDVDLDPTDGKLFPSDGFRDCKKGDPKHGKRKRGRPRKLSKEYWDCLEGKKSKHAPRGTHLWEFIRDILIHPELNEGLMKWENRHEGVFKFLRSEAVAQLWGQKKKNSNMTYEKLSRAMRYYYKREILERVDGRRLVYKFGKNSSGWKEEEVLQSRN
The conditions noted are these: protein: recombinant; tags: N-terminal GST; dsDNA, one strand shown. An outline of the steps:
as §1

The target of the next assay is CRX (Homo sapiens, UniProt O43186 1-299). The conditions noted are these: protein: recombinant; tags: N-terminal GST; dsDNA, one strand shown. An outline of the steps: as §1
Sequence of CRX (O43186 whole entry): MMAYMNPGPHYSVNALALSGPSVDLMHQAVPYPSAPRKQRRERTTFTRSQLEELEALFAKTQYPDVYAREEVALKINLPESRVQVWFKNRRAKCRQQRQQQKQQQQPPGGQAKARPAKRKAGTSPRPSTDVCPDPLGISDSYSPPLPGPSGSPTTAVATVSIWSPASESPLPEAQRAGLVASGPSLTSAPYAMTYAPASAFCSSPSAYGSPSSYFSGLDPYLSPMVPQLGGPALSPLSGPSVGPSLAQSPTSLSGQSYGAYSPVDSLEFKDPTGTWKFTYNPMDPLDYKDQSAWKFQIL
The next assay addresses ETV1 (Homo sapiens, UniProt P50549 1-477). The note with it: protein: recombinant; tags: N-terminal GST; dsDNA, one strand shown. An outline of the steps:
as §1

The next assay deals with T6, ERF (Homo sapiens, UniProt P50548 1-548).
T6 sequence: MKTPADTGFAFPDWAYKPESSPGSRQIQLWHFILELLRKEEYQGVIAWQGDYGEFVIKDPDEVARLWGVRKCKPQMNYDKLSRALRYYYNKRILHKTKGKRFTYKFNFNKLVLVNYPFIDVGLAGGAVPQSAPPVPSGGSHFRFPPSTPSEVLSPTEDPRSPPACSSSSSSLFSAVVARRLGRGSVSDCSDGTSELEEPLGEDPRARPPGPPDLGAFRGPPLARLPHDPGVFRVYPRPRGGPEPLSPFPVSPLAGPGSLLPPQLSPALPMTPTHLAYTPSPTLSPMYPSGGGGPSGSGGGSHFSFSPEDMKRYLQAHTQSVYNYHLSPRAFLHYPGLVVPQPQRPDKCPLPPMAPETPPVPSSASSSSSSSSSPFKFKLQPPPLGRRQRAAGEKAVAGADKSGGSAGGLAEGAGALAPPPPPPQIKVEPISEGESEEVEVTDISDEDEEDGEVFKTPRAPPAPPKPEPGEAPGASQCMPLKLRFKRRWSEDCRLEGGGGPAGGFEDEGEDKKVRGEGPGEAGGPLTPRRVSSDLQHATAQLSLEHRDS
The conditions noted are these: protein: recombinant; tags: N-terminal GST; dsDNA, one strand shown. An outline of the steps: as §1

A further assay addresses T7, ETV3L (Homo sapiens, UniProt Q6ZN32 1-361).
T7 sequence: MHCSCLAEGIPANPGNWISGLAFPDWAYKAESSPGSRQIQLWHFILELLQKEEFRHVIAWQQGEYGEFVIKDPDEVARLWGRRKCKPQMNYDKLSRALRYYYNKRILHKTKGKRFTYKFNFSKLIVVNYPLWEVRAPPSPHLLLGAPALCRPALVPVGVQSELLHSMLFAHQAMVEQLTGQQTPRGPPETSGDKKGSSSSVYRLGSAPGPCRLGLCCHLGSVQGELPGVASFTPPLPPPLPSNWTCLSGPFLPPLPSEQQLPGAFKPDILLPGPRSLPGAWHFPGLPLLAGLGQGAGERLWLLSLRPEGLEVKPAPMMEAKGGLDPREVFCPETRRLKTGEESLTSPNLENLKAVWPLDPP
The note with it: protein: recombinant; tags: N-terminal GST; dsDNA, one strand shown. An outline of the steps:
as §1

For the next assay, the target named is T8, ETS2 (Homo sapiens, UniProt P15036 1-469).
T8 sequence: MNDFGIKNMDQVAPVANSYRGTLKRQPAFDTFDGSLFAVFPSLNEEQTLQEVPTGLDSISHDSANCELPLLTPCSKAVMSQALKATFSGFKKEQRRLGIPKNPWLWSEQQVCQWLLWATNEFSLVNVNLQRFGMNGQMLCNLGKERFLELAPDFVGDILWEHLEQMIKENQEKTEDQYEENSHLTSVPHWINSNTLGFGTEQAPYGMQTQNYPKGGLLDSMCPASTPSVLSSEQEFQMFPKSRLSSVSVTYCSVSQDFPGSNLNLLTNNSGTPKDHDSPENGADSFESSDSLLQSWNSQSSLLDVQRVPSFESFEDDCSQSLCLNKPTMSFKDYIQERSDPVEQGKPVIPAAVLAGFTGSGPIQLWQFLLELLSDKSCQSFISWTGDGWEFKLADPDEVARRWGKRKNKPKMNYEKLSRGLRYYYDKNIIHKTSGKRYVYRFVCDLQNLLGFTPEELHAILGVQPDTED
The conditions noted are these: protein: recombinant; tags: N-terminal GST; dsDNA, one strand shown. Summed up:
as §1

The next assay deals with T9, SPDEF (Homo sapiens, UniProt O95238 1-335).
T9 sequence: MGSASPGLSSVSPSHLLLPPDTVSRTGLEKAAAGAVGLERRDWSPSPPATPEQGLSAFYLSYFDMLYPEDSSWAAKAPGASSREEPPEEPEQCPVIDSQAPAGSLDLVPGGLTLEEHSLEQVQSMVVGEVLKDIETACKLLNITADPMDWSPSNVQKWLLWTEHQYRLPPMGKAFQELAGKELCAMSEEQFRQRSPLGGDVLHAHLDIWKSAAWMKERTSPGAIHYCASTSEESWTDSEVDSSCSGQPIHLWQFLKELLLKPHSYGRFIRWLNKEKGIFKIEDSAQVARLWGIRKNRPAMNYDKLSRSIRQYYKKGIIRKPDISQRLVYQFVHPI
The note with it: protein: recombinant; tags: N-terminal GST; dsDNA, one strand shown. Summed up: as §1

In another assay the target is T10, ETV7 (Homo sapiens, UniProt Q9Y603 1-341).
T10 sequence: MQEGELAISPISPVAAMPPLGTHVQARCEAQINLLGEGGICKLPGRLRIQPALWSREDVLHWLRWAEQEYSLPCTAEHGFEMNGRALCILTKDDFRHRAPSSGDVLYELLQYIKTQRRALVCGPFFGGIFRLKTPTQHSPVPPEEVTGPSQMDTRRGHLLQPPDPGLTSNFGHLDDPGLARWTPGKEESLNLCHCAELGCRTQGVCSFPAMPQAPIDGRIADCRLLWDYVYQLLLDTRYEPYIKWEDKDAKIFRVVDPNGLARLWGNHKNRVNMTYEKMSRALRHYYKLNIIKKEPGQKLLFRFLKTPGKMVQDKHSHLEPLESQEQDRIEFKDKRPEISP
The note with it: protein: recombinant; tags: N-terminal GST; dsDNA, one strand shown. Summed up: as §1

Another assay has as its target T11, ELF5 (Homo sapiens, UniProt Q9UKW6-2 1-255).
T11 sequence: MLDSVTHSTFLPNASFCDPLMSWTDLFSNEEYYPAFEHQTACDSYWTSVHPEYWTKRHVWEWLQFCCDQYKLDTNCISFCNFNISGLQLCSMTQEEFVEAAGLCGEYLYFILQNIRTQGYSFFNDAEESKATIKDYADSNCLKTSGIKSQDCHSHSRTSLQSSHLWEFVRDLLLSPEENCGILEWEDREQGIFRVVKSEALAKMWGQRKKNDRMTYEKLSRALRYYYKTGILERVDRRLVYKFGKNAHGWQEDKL
The conditions noted are these: protein: recombinant; tags: N-terminal GST; dsDNA, one strand shown. An outline of the steps:
as §1

The next assay addresses T12, ETV3 (Homo sapiens, UniProt P41162-2 1-143).
T12 sequence: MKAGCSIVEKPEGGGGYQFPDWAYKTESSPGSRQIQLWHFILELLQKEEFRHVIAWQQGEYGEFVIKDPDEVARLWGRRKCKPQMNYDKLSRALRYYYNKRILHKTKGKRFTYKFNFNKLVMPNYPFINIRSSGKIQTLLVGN
The note with it: protein: recombinant; tags: N-terminal GST; dsDNA, one strand shown. Summed up: as §1

Another assay deals with ETV6 (Homo sapiens, UniProt P41212 1-452). The note with it: protein: recombinant; tags: N-terminal GST; dsDNA, one strand shown. Summed up:
as §1

Sequence of ETV6 (P41212 whole entry): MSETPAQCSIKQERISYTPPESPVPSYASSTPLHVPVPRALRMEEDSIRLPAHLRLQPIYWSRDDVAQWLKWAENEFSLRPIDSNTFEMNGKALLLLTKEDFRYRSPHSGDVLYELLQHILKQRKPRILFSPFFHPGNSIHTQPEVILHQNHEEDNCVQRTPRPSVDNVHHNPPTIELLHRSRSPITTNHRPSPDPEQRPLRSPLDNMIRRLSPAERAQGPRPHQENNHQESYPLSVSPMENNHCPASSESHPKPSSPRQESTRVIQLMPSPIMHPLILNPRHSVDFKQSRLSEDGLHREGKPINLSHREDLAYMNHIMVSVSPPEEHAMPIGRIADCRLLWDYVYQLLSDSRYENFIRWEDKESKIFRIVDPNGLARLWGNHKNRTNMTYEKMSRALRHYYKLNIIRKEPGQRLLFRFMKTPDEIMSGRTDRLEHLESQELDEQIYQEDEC
Sequence of ETV1 (P50549 whole entry): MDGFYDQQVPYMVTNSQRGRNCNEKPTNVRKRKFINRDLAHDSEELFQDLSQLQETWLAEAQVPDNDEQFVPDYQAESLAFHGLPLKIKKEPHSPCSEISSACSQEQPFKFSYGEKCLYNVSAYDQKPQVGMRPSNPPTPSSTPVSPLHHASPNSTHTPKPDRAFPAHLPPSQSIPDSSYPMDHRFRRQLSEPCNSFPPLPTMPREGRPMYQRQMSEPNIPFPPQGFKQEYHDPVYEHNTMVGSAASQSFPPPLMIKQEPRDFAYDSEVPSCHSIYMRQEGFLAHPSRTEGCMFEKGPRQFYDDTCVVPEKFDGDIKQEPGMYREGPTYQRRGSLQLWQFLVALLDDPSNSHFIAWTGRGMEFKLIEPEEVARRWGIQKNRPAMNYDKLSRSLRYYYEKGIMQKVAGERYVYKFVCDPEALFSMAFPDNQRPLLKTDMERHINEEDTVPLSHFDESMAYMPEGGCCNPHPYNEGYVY
Sequence of ELF4 (Q99607 whole entry): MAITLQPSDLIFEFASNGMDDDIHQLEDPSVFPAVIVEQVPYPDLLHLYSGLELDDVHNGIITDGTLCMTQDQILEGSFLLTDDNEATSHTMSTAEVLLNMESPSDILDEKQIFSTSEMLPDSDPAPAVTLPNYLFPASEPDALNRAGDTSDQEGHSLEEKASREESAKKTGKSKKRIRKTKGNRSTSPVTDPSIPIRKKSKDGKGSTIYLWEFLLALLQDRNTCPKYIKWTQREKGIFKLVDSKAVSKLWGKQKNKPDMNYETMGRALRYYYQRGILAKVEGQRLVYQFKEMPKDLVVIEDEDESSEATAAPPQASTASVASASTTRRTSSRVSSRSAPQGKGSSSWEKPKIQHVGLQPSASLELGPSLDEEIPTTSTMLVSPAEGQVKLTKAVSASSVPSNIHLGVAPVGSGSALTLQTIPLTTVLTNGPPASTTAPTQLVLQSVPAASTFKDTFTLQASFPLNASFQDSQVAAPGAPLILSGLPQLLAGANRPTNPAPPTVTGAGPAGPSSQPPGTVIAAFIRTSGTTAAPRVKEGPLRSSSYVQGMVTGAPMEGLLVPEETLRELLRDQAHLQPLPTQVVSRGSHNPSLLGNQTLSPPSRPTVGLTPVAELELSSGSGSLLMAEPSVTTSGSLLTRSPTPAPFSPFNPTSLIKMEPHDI
Sequence of ETV5 (P41161 whole entry): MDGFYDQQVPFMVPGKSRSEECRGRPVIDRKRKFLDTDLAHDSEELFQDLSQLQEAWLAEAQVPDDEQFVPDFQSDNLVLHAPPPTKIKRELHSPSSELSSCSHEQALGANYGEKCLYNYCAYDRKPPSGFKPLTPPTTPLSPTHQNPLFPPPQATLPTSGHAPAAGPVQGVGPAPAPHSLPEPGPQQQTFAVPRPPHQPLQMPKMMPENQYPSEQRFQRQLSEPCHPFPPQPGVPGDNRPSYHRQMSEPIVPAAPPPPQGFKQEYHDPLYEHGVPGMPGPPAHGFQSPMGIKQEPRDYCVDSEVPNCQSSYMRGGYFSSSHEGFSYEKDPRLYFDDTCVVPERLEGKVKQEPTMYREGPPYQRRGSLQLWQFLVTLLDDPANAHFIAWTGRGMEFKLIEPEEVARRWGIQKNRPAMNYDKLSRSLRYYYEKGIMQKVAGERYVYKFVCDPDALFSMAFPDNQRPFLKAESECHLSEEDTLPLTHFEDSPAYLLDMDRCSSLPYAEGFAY
Sequence of HSF1 (Q00613 whole entry): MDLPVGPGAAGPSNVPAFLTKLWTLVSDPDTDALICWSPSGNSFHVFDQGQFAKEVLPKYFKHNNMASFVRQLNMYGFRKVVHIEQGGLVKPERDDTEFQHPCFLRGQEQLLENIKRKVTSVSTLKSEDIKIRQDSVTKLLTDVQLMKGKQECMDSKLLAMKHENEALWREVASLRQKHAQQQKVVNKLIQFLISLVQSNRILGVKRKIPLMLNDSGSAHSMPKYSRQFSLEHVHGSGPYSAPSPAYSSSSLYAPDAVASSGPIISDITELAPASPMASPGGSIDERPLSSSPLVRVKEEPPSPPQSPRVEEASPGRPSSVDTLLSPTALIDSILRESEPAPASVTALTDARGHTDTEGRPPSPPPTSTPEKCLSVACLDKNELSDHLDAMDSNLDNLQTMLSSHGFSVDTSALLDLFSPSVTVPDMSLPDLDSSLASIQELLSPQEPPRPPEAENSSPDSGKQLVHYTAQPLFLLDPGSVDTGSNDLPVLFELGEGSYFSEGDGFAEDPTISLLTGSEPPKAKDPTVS

Regarding TTTGCA, the binding signal with FEV is 1.18 fold enrichment (6-mer frequency, TF over GST control); with ETV5, 1.22 fold enrichment (6-mer frequency, TF over GST control); in the assay with HSF1, 1.26 fold enrichment (6-mer frequency, TF over GST control); with SPIC it was 1.23 fold enrichment (6-mer frequency, TF over GST control); with ELF4, 1.29 fold enrichment (6-mer frequency, TF over GST control); in the assay with ELK4, 1.3 fold enrichment (6-mer frequency, TF over GST control). Besides, the binding signal with ETV2 is 1.24 fold enrichment (6-mer frequency, TF over GST control); with ELF3, 1.28 fold enrichment (6-mer frequency, TF over GST control); in the assay with CRX, 1.48 fold enrichment (6-mer frequency, TF over GST control); with ETV1 it was 1.29 fold enrichment (6-mer frequency, TF over GST control); in the assay with ERF, 1.13 fold enrichment (6-mer frequency, TF over GST control); with ETV3L, 1.31 fold enrichment (6-mer frequency, TF over GST control). The binding signal was 1.14 fold enrichment (6-mer frequency, TF over GST control) with ETS2; 1.23 fold enrichment (6-mer frequency, TF over GST control) with SPDEF; 1.21 fold enrichment (6-mer frequency, TF over GST control) with ETV7; 1.24 fold enrichment (6-mer frequency, TF over GST control) in the assay with ELF5; 1.26 fold enrichment (6-mer frequency, TF over GST control) with ETV3; 1.32 fold enrichment (6-mer frequency, TF over GST control) with ETV6.
